Many of the other results were omitted from the sample, so hits are more common in it than they were.
PD-1 reversal: reversal of PD-1 mediated T-cell inhibition. primary human CD4 T cells, PD-L1 beads, CellTiter-Glo 96 h. activation, % (test concentration not listed). 29,000 tested, under 10 active; call rule not given here;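 further: 0% = median vehicle wells and 100% = positive control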
U2OS ROS induce: inducers of reactive oxygen species in cancer cells; U2OS ROS induction, H2DCF-DA fluorescence; ROS induction (% of piperlongumine), % at 10 µM; hit rate 2% among 46,000; in the data active means ROS induction above about 79%, passing the limit was not always enough; inconclusive means no clear call, values can overlap the other calls;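 further: 0% = DMSO vehicle median and 100% = reference compound median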
NOMO-1 viab: STK33 inhibitor candidate reducing NOMO-1 cell viability; NOMO-1 AML viability, CellTiter-Glo luminescence, 72 h; inhibition, % (no concentration beside the values); hit rate 7.5% among 37,000; in the data active means inhibition above about 80%; inconclusive means no clear call, values can overlap the other calls
* marks the source's active call; other numbers are inactive results.

What do the screens show for `Cc1nccn1-c1c2c(c(C#N)c3nc4ccccc4n13)CCCC2`?
U2OS ROS induce: 11

How did CSc1cccc(NC(=O)c2ccc(CN3CCOCC3)cc2)c1 do in these assays?
U2OS ROS induce: -12

What do the screens show for `C[C@@H]1CN([C@H](C)CO)C(=O)Cc2cc(NC(=O)Cc3ccccc3)ccc2O[C@H]1CN(C)CC1CCCCC1`?
PD-1 reversal: 2; U2OS ROS induce: 79*; NOMO-1 viab: 38

How did Cc1ccc(C(=O)Nc2sc3c(c2C(=O)N(C)C)CCCCC3)cc1 do in these assays?
PD-1 reversal: 0; U2OS ROS induce: 4; NOMO-1 viab: 33

How did C[C@H](CO)N1C[C@H](C)[C@H](CN(C)C(=O)Nc2ccc3c(c2)OCO3)Oc2ncc(C#CC(C)(C)O)cc2C1=O do in these assays?
U2OS ROS induce: 6

Results for Cn1c(=O)c2c(ncn2CC(O)COc2ccccc2)n(C)c1=O (centres undefined) ?
PD-1 reversal: 0; U2OS ROS induce: 23; NOMO-1 viab: -3

How did CC1(C)CCC[C@]2(C)C1CC=C(CO)[C@H]2CC/C(=C/CO)CO (some centres undefined) do in these assays?
U2OS ROS induce: 4

What do the screens show for `COc1cc(OC)cc(-c2nnc(SCC(=O)Nc3ccc(I)cc3)o2)c1`?
PD-1 reversal: -5; U2OS ROS induce: 16; NOMO-1 viab: 90*

Results for O=c1c2ccccc2nc(SCc2c(F)cccc2F)n1Cc1ccccc1 ?
U2OS ROS induce: 21

What do the screens show for `C[C@@H]1CCCCO[C@@H](CN(C)C(=O)Nc2ccc(C(F)(F)F)cc2)[C@@H](C)CN([C@H](C)CO)C(=O)c2cc(NS(=O)(=O)c3cccs3)ccc2O1`?
PD-1 reversal: -8; U2OS ROS induce: 25; NOMO-1 viab: 114*

What do the screens show for `N#C/C(=C\c1ccsc1)S(=O)(=O)c1ccc(C(F)(F)F)cn1`?
PD-1 reversal: -1; U2OS ROS induce: -2; NOMO-1 viab: 26

What do the screens show for `Cc1ccc(Nc2cc(C(=O)N3CC(C)CC(C)C3)c3ccccc3n2)cc1C` (centres undefined)?
U2OS ROS induce: 38

What do the screens show for `Cc1ccccc1NC(=S)N1CCC(N(C)C(C)C)CC1`?
U2OS ROS induce: -4

Results for O=C(CSCn1nnc2c(=O)[nH]c(Cc3ccc(F)cc3)nc21)Nc1ccc(F)cc1 ?
U2OS ROS induce: -19

Results for COc1ccc(NC(=O)N(C)C[C@@H]2Oc3ccc(NC(=O)Cc4ccccc4)cc3CC(=O)N([C@@H](C)CO)C[C@@H]2C)cc1 ?
PD-1 reversal: -1; U2OS ROS induce: -7; NOMO-1 viab: -8

Results for COc1ccccc1NC(=O)CSc1nc2ccccc2o1 ?
PD-1 reversal: 0; U2OS ROS induce: 13; NOMO-1 viab: 21

How did C[C@H]1CN([C@@H](C)CO)C(=O)Cc2cc(NC(=O)NC3CCCCC3)ccc2O[C@H]1CN(C)Cc1ccc(C(=O)Nc2ccccc2N)cc1 do in these assays?
PD-1 reversal: 1; U2OS ROS induce: 8; NOMO-1 viab: 139*

How did CC(=O)CCc1c(C)[nH]c2ccccc2c1=O do in these assays?
NOMO-1 viab: 13

How did O=C(COc1ccccc1)Nc1ccc(I)cc1 do in these assays?
U2OS ROS induce: 9

How did COc1ccc(Cl)cc1NC=C1C(=O)OC2(CCCCC2)OC1=O do in these assays?
U2OS ROS induce: 13

What do the screens show for `C[C@@H]1CN([C@@H](C)CO)C(=O)Cc2cc(NC(=O)Nc3ccc(F)cc3)ccc2O[C@@H]1CN(C)Cc1ccc(C(F)(F)F)cc1`?
PD-1 reversal: -6; U2OS ROS induce: 26; NOMO-1 viab: 113*

What do the screens show for `C=C(C)C(=O)O[C@H]1[C@H]2C(=C)C(=O)O[C@@H]2C[C@@H](C)/C=C/C(=O)[C@](C)(O)[C@@H]1OC(=O)C(=C)C`?
PD-1 reversal: -11; U2OS ROS induce: 56; NOMO-1 viab: 107*

What do the screens show for `COCCOC(=O)N1C(=O)[C@@]2(c3cc(C#CC4=CCCCC4)ccc31)[C@H](c1ccccc1OCCO)N1[C@H](c3ccccc3)[C@H](c3ccccc3)OC(=O)[C@H]1[C@@H]2C(=O)NC[C@H](O)c1ccccc1`?
U2OS ROS induce: 144*

What do the screens show for `COc1ccc(S(=O)(=O)N(C)C[C@@H]2Oc3c(NC(=O)CCCCCC(=O)Nc4ccccc4N)cccc3C(=O)N([C@H](C)CO)C[C@H]2C)cc1`?
PD-1 reversal: 1; U2OS ROS induce: 9; NOMO-1 viab: 100*

How did C=CCN1C(=O)[C@@]2(O[C@@H](CCn3cc(CCO)nn3)[C@H]([Si](C)(C)c3ccc(OC)cc3)[C@H]2C)c2cc(N3CCC3=O)ccc21 do in these assays?
U2OS ROS induce: 34

Bioassay records as filed in PubChem BioAssay.
